Experimental data from the supplement of paper PMC8728848.
The full list was thinned out, with the strongest signals kept by preference.

Tests used:
Test in all cases: glycan array binding signal (z-score within array); higher = stronger binding
Conditions in all cases: glycan notation: IUPAC condensed, linker removed
[1] = target: Fuc(a1-2)Gal6S(b1-3)GlcNAc6S
Procedure, shortened: (§1)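 The binding signal is a Z-score computed within each array and averaged over linkers. Arrays of the same protein sequence at different concentrations or buffers were also averaged together. Data originate from 3228 arrays in the Consortium for Functional Glycomics database, kept only where the protein sequence was available.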

[2] = target: Fuc(a1-2)[Gal(a1-3)]Gal(b1-3)GlcNAc(b1-2)Man(a1-3)[Fuc(a1-2)[Gal(a1-3)]Gal(b1-3)GlcNAc(b1-2)Man(a1-6)]Man(b1-4)GlcNAc(b1-4)[Fuc(a1-6)]GlcNAc
Procedure, shortened: as §1

[3] = target: Fuc(a1-2)[GalNAc(a1-3)]Gal(b1-4)[Fuc(a1-3)]GlcNAc(b1-3)GalNAc
Procedure, shortened: as §1

[4] = target: Fuc(a1-3)[Gal(b1-4)]GlcNAc
Procedure, shortened: as §1

[5] = target: Fuc(a1-3)[Gal(b1-4)]GlcNAc(b1-3)Gal(b1-4)[Fuc(a1-3)]GlcNAc
Procedure, shortened: as §1

[6] = target: Fuc(a1-3)[Gal(b1-4)]GlcNAc(b1-3)Gal(b1-4)[Fuc(a1-3)]GlcNAc(b1-3)Gal(b1-4)[Fuc(a1-3)]GlcNAc
Procedure, shortened: as §1

[7] = target: Gal(a1-4)Gal(b1-4)GlcNAc(b1-2)Man(a1-3)[Gal(a1-4)Gal(b1-4)GlcNAc(b1-2)Man(a1-6)]Man(b1-4)GlcNAc(b1-4)GlcNAc
Procedure, shortened: as §1

Gal(b1-2)Gal = target: Gal(b1-2)Gal
Procedure, shortened: as §1

[8] = target: Gal(b1-3)[Fuc(a1-4)]GlcNAc(b1-6)GalNAc
Procedure, shortened: as §1

[9] = target: Gal(b1-3)[Neu5Ac(a2-6)]GalNAc
Procedure, shortened: as §1

[10] = target: Gal(b1-4)GlcNAc(b1-2)Man(a1-3)[Gal(b1-4)GlcNAc(b1-2)Man(a1-6)]Man(b1-4)GlcNAc(b1-4)[Fuc(a1-6)]GlcNAc
Procedure, shortened: as §1

[11] = target: Gal(b1-4)GlcNAc(b1-2)Man(a1-6)[Man(a1-3)]Man(b1-4)GlcNAc(b1-4)GlcNAc
Procedure, shortened: as §1

[12] = target: Gal(b1-4)GlcNAc(b1-3)Gal(b1-4)GlcNAc
Procedure, shortened: as §1

[13] = target: Gal(b1-4)GlcNAc(b1-3)Gal(b1-4)GlcNAc(b1-3)Gal(b1-4)GlcNAc(b1-3)Gal(b1-4)GlcNAc(b1-3)Gal(b1-4)GlcNAc(b1-2)Man(a1-3)[Gal(b1-4)GlcNAc(b1-3)Gal(b1-4)GlcNAc(b1-3)Gal(b1-4)GlcNAc(b1-3)Gal(b1-4)GlcNAc(b1-3)Gal(b1-4)GlcNAc(b1-2)Man(a1-6)]Man(b1-4)GlcNAc(b1-4)GlcNAc
Procedure, shortened: as §1

[14] = target: Gal(b1-4)GlcNAc(b1-3)Gal(b1-4)GlcNAc(b1-3)Gal(b1-4)GlcNAc(b1-3)Gal(b1-4)GlcNAc(b1-3)Gal(b1-4)GlcNAc(b1-2)Man(a1-3)[Gal(b1-4)GlcNAc(b1-3)Gal(b1-4)GlcNAc(b1-3)Gal(b1-4)GlcNAc(b1-3)Gal(b1-4)GlcNAc(b1-3)Gal(b1-4)GlcNAc(b1-2)Man(a1-6)]Man(b1-4)GlcNAc(b1-4)[Fuc(a1-6)]GlcNAc
Procedure, shortened: as §1

[15] = target: Gal(b1-4)GlcNAc(b1-3)Gal(b1-4)GlcNAc(b1-3)Gal(b1-4)GlcNAc(b1-3)Gal(b1-4)GlcNAc(b1-3)Gal(b1-4)GlcNAc(b1-3)Gal(b1-4)GlcNAc(b1-2)Man(a1-3)[Gal(b1-4)GlcNAc(b1-3)Gal(b1-4)GlcNAc(b1-3)Gal(b1-4)GlcNAc(b1-3)Gal(b1-4)GlcNAc(b1-3)Gal(b1-4)GlcNAc(b1-3)Gal(b1-4)GlcNAc(b1-2)Man(a1-6)]Man(b1-4)GlcNAc(b1-4)GlcNAc
Procedure, shortened: as §1

[16] = target: Gal(b1-4)GlcNAc(b1-3)[GlcNAc(b1-6)]Gal(b1-4)GlcNAc
Procedure, shortened: as §1

Gal3S6S(b1-4)GlcNAc6S = target: Gal3S6S(b1-4)GlcNAc6S
Procedure, shortened: as §1

Gal4S6S(b1-4)GlcNAc = target: Gal4S6S(b1-4)GlcNAc
Procedure, shortened: as §1

Gal6S(b1-3)GlcNAc6S = target: Gal6S(b1-3)GlcNAc6S
Procedure, shortened: as §1

GalNAc(b1-4)GlcNAc6S = target: GalNAc(b1-4)GlcNAc6S
Procedure, shortened: as §1

GlcA(b1-3)Gal = target: GlcA(b1-3)Gal
Procedure, shortened: as §1

[17] = target: GlcNAc(b1-2)Man(a1-3)[GlcNAc(b1-4)][GlcNAc(b1-2)Man(a1-6)]Man(b1-4)GlcNAc(b1-4)GlcNAc
Procedure, shortened: as §1

[18] = target: GlcNAc(b1-3)Gal(b1-4)GlcNAc
Procedure, shortened: as §1

[19] = target: GlcNAc(b1-3)Gal(b1-4)GlcNAc(b1-3)Gal(b1-4)GlcNAc(b1-2)Man(a1-3)[GlcNAc(b1-3)Gal(b1-4)GlcNAc(b1-3)Gal(b1-4)GlcNAc(b1-2)Man(a1-6)]Man(b1-4)GlcNAc(b1-4)GlcNAc
Procedure, shortened: as §1

[20] = target: GlcNAc(b1-3)Gal(b1-4)GlcNAc(b1-3)Gal(b1-4)GlcNAc(b1-3)Gal(b1-4)GlcNAc(b1-2)[GlcNAc(b1-3)Gal(b1-4)GlcNAc(b1-3)Gal(b1-4)GlcNAc(b1-3)Gal(b1-4)GlcNAc(b1-6)]Man(a1-6)[GlcNAc(b1-3)Gal(b1-4)GlcNAc(b1-3)Gal(b1-4)GlcNAc(b1-3)Gal(b1-4)GlcNAc(b1-2)Man(a1-3)]Man(b1-4)GlcNAc(b1-4)[Fuc(a1-6)]GlcNAc
Procedure, shortened: as §1

[21] = target: GlcNAc(b1-3)Gal(b1-4)GlcNAc(b1-3)Gal(b1-4)GlcNAc(b1-3)Gal(b1-4)GlcNAc(b1-3)Gal(b1-4)GlcNAc(b1-2)Man(a1-3)[GlcNAc(b1-3)Gal(b1-4)GlcNAc(b1-3)Gal(b1-4)GlcNAc(b1-3)Gal(b1-4)GlcNAc(b1-3)Gal(b1-4)GlcNAc(b1-2)Man(a1-6)]Man(b1-4)GlcNAc(b1-4)[Fuc(a1-6)]GlcNAc
Procedure, shortened: as §1

[22] = target: Man(a1-2)Man(a1-6)[Man(a1-3)]Man(a1-6)[Man(a1-2)Man(a1-2)Man(a1-3)]Man(b1-4)GlcNAc(b1-4)GlcNAc
Procedure, shortened: as §1

Man(a1-3)[Man(a1-6)]Man = target: Man(a1-3)[Man(a1-6)]Man
Procedure, shortened: as §1

[23] = target: Man(a1-3)[Man(a1-6)]Man(b1-4)GlcNAc(b1-4)GlcNAc
Procedure, shortened: as §1

B1: MUB70 (Lactobacillus reuteri) (protein)
chain: CVHVQYIDGETDQMLRQDDLDGYTDETIPYSTAEGIKKFEGDGYELFKDNFPAGEKFDNDDTNDQFYTVIF
B1 was tested, and the “glycan array binding signal (z-score)” value [1] was 2.39, the “glycan array binding signal (z-score)” value [2] was -0.317 and the “glycan array binding signal (z-score)” value [3] was -0.274. The “glycan array binding signal (z-score)” value [4] was -0.273, the “glycan array binding signal (z-score)” value [5] was -0.143 and the “glycan array binding signal (z-score)” value [6] was -0.805. The “glycan array binding signal (z-score)” value [7] was 0.445, the “glycan array binding signal (z-score)” value (Gal(b1-2)Gal) was 2.16 and the “glycan array binding signal (z-score)” value [8] was -0.459. The “glycan array binding signal (z-score)” value [9] was 0.618, the “glycan array binding signal (z-score)” value [10] was -0.056 and the “glycan array binding signal (z-score)” value [11] was 0.734. For the same binder, the “glycan array binding signal (z-score)” value [12] was -0.399, the “glycan array binding signal (z-score)” value [13] was 0.479 and the “glycan array binding signal (z-score)” value [14] was 2.07. For the same binder, the “glycan array binding signal (z-score)” value [15] was 2.37, the “glycan array binding signal (z-score)” value [16] was -0.071 and the “glycan array binding signal (z-score)” value (Gal3S6S(b1-4)GlcNAc6S) was 3.78. The “glycan array binding signal (z-score)” value (Gal4S6S(b1-4)GlcNAc) was 1.99, the “glycan array binding signal (z-score)” value (Gal6S(b1-3)GlcNAc6S) was 4.49 and the “glycan array binding signal (z-score)” value (GalNAc(b1-4)GlcNAc6S) was 0.276. The “glycan array binding signal (z-score)” value (GlcA(b1-3)Gal) was -0.592, the “glycan array binding signal (z-score)” value [17] was 0.036 and the “glycan array binding signal (z-score)” value [18] was -0.453. The “glycan array binding signal (z-score)” value [19] was 2.17, the “glycan array binding signal (z-score)” value [20] was 0.94 and the “glycan array binding signal (z-score)” value [21] was 0.523. For the same binder, the “glycan array binding signal (z-score)” value [22] was 0.042, the “glycan array binding signal (z-score)” value (Man(a1-3)[Man(a1-6)]Man) was -0.052 and the “glycan array binding signal (z-score)” value [23] was -0.322.
